# Source: PubChem BioAssay (NCI)
# Compounds without any hit were thinned out: in the full panel of roughly 83,000, 20% have a hit.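 How to read the values: 0–100, growth inhibition (40 = 60% inhibited); 0, no net growth; -100 to 0, cell death (-40 = 40% of starting cells died; -100 = all dead).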 Unmarked numbers belong to inactive results. Active and inactive are the calls of the source. Rule for the calls: active = growth percent below 10; inactive = the rest.
# What was measured:
# Assay in all cases: NCI-60 one-dose screen, 48 h (100 = growth as untreated, 0 = no growth, -100 = all killed)
# SK-MEL-2 melanoma = settings: 10 µM
# EKVX NSCLC = settings: 10 µM
# SN12C renal = settings: 10 µM
# UO-31 renal = settings: 10 µM
# TK-10 renal = settings: 10 µM unless noted
# ACHN renal = settings: 10 µM
# CAKI-1 renal = settings: 10 µM
# A498 renal = settings: 10 µM
# CCRF-CEM leukemia = settings: 10 µM
# MOLT-4 leukemia = settings: 10 µM
Structure (SMILES),growth (SK-MEL-2 melanoma) [%],growth (EKVX NSCLC) [%],growth (SN12C renal) [%],growth (UO-31 renal) [%],growth (TK-10 renal) [%],growth (ACHN renal) [%],growth (CAKI-1 renal) [%],growth (A498 renal),growth (CCRF-CEM leukemia),growth (MOLT-4 leukemia)
CCNc1nc2c(cnn2C)c(=O)[nH]1,103,99.4,103,85.7,104,107,93.9,97.1%,93.9%,102%
Cc1ccc(O)c(C(=O)c2ccccc2)c1,107,103,100,97.2,111,104,104,78.7%,55.8%,112%
O=C(O)[C@@H]1[C@H]2C[C@H]3c4[nH]c5ccccc5c4CCN3C[C@@H]2CC[C@@H]1O,30.5,110,107,82.8,104,100,105,130%,103%,139%
O=[N+]([O-])c1ccc(O)c(S(=O)(=O)O)c1,108,105,90.2,116,121,95.2,95.9,114%,102%,98.4%
Cc1cc2nc(CO)[nH]c2cc1C,83,112,105,85.8,131,105,110,101%,93.6%,103%
CN(C)c1nc2c([nH]1)c(=O)n(C)c(=O)n2C,98.7,104,105,99.1,107,102,102,89.6%,92.5%,99.6%
CCN(CC)CCNc1ccc(CO)c2sc3ccccc3c(=O)c12,45.4,65.6,37.5,25.5,46.4,20.4,43.2,-17.9% (active),37%,8.97% (active)
COc1cc(/C=C(\C#N)C(=O)c2ccccc2)ccc1OCc1ccccc1,127,107,102,79.7,109,102,96.5,87.9%,-32.5% (active),106%
Oc1ccccc1-c1nnco1,96.4,107,83.2,55,95.4,83,100,75.9%,89%,90.1%
Oc1ccc2c(c1)OCC1(O)Cc3cc(O)c(O)cc3C21 (stereo not given),65.7,107,100,58.9,106,104,85.5,99.1%,71.5%,316%
Nc1ccc(N)c([N+](=O)[O-])c1,115,110,97.8,88.2,130,102,106,100%,107%,104%
Nc1ccc(N=Nc2ccc(S(=O)(=O)O)cc2)c2ccccc12,102,89.7,104,65.2,140,99.2,91.5,126%,102%,88.9%
[O-][N+](=Nc1cccc(Cl)c1)c1cccc(Cl)c1,112,88.8,93,72.8,108,94.3,96.4,103%,111%,125%
O=c1[nH][nH]c(=O)c2cc([N+](=O)[O-])ccc12,103,106,108,85.7,104,107,96.8,117%,100%,100%
